The record followed here is PubChem BioAssay (EPA / NIEHS).

Assay [1] is described as follows: TAMU_PeakParms_SingleDonor1434_Asystole: Texas A&M University (TAMU) 1.5-hr Human Induced Pluripotent Stem Cell (iPSC)-derived Cardiomyocytes Calcium (Ca+2) Flux Assay for Cardiotoxicity: Asystole (quiescence of beating) (AID 2284328). Put shortly: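 Average Ca2+-flux peak frequency (beats/s) was recorded in single-donor iPSC-derived cardiomyocytes after 90 min exposure (0.2–100 uM final, 0.5% DMSO). Asystole POD set as EC95 against DMSO, no preprocessing.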

A short description of assay [2]: VALA_TUBIPS_Antagonist_CellCount: Viability Assessment in the VALA Sciences human iPS-derived Endothelial Tubule Formation (TUBIPS) Antagonism Assay (AID 2284335).
Assay [3] in a line: VALA_MIGHUV1_ScratchOnly_WoundArea: VALA Sciences human Umbilical Vein Endothelial Cell Migration (MIGHUV) Assay, Area of Scratch Wound Inhibited Recovery (AID 2284336). As to the method:
VALA_MIGHUV1_ScratchOnly is a cell-based, multiplexed assay that uses umbilical vein-derived endothelial cells (HUVEC). Measurements were taken 24 hours after chemical dosing in a 96-well plate.VALA_MIGHUV1_ScratchOnly_WoundArea is the one of two assay components measured from the VALA_MIGHUV1_ScratchOnly assay. It is designed to make measurements of endothelial migration, a form of morphology reporter, as detected with fluorescence intensity signals by HCS Fluorescent Imaging technology. Data from the assay component VALA_MIGHUV1_ScratchOnly_WoundArea was analyzed at the endpoint, VALA_MIGHUV1_ScratchOnly_WoundArea, in the positive analysis fitting direction relative to DMSO as the negative control and baseline of activity. Using a type of morphology reporter, gain-of-signal activity can be used to understand developmental effects. To generalize the intended target to other relatable targets, this assay endpoint is annotated to the neurodevelopment intended target family, where the subfamily is migration.
Cells were seeded on 384-well microplates (day-0) at a density of 9000 cells per well for detection of wound area recovery or 4000 cells per well for detection of beta-catenin (CTNB) immunoreactivity and incubated in Endothelial Cell Growth Medium (CAI, San Diego; catalog 211-500). […]

Assay [4] can be described thus: VALA_TUBHUV_Agonist_TubuleLength: VALA Sciences human Umbilical Vein Endothelial Tubule Formation (TUBHUV) Agonism Assay (AID 2284337). An outline of the steps: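 Tubule length quantified by CD31 immunofluorescence imaging after fixation. HUVEC-HDF co-cultures (1:3) pre-grown 3 days with 10 ng/ml VEGF, then dosed 3 days in VEGF medium; 0.1 % DMSO vehicle baseline.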

Assay [5] in a line: VALA_TUBIPS_Agonist_CellCount: Viability Assessment in the VALA Sciences human iPS-derived Endothelial Tubule Formation (TUBIPS) Agonism Assay (AID 2284338). The method, then:
VALA_TUBIPS_Agonist is a cell-based, multiplexed assay that uses human iPS-derived endothelial cells (iPSC). Measurements were taken 72 hours after chemical dosing in a 96-well plate.VALA_TUBIPS_Agonist_CellCount is the one of two assay components measured from the VALA_TUBIPS_Agonist assay. It is designed to make measurements of viability, a form of viability reporter, as detected with fluorescence intensity signals by HCS Fluorescent Imaging technology. Data from the assay component VALA_TUBIPS_Agonist_CellCount was analyzed at the endpoint, VALA_TUBIPS_Agonist_CellCount, in the positive analysis fitting direction relative to DMSO as the negative control and baseline of activity. Using a type of viability reporter, loss-of-signal activity can be used to understand viability. To generalize the intended target to other relatable targets, this assay endpoint is annotated to the cell cycle intended target family, where the subfamily is cell count.
This HUVEC-HDF assay was designed to detect chemical suppression of tubulogenesis, i.e. antagonism. To measure tubulogenesis antagonism, HUVEC cells were co-cultured with HDF cells at a 1:3 ratio for 3-days in 10 ng/ml VEGF (i.e., favorable conditions with growth factors), then changed to assay medium containing 10 ng/ml VEGF and ToxCast compounds for an additional 3-day period. […]

Inconclusive results are not listed. Active and inactive are the calls of the source. The calls were made as follows: active = hit-call score of the fitted dose curve at least 0.9, where 1 is the maximum; inconclusive = response in the unintended direction; inactive = score below 0.9.

With `CC(=O)Nc1ccc(O)cc1`, the outcome in assay [1] was inactive.
On the same count and under the same terms, the entry for `O=C1NS(=O)(=O)c2ccccc21` is “inactive”.
`O=C(CCCN1CCC(O)(c2ccc(Cl)cc2)CC1)c1ccc(F)cc1`: the outcome in assay [2], in assay [3], in assay [4] and in assay [5] was inactive.
